Screening data: PubChem, National Center for Advancing Translational Sciences (NCATS)
NS1 inh = influenza NS1 inhibition. Potency, µM (top dose mostly 46.1 µM), inactives show at the highest dose activity, positive = more growth. hit rate 0.4% among 270,000. AID 2326; calls by dose curve; note: actives are rising curves; nearly all actives have a fitted effect of over 50% in size
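In this qHTS, NS1 from influenza A is expressed in budding yeast, where it slows growth. Cells are switched from glucose to 2% galactose medium (pH 6.0, -URA), treated with compound, and growth recovery is read at OD600.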
AMA1 RON2 block = disrupts binding of P. falciparum AMA1 to RON2; hit rate 0.2% among 360,000; AID 720542; Potency, µM (titrated, usually from 58.2 µM), inactives show at the highest dose activity change, negative = inhibition, usual class: inhibitors; AlphaScreen AMA1-biotinylated RON2 peptide binding;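 note: 0% = vehicle wells and -100% = peptide control; nearly all actives have a fitted effect of over 45% in size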
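AMA1 (3D7) with his tag at 25 nM final met compounds first, then biotinylated RON2 peptide at 25 nM; detection used donor plus acceptor beads, 10 µg/mL apiece, read by AlphaScreen after 30 min at room temperature.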
HCV inh = inhibitors of hepatitis C virus infection. Huh7.5.1 HCVcc-Cre infection, luciferase reporter, 44 h. Potency, µM (series often up to 41.8 µM), without a hit: at the highest dose activity change, negative = inhibition, hits mostly inhibitors. hit rate 3.4% among 340,000. AID 651820; note: % is set by controls: 0 for no effect and ±100 for the full control effect
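Luciferase read-out (15 sec integration) after a 15 min room-temperature substrate step quantifies HCVcc-Cre infection. Cells, 1,000 per well, had compound added 4 h post-plating, then virus at ~0.5 moi, and were cultured 44 h.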
SARS PLP yeast = SARS-CoV PLP inhibition in yeast; hit rate 0.19% among 330,000; AID 485353; Potency, µM (highest dose often 32.9 µM), for inactives: at the highest dose activity, positive = growth rescue, actives largely listed as activators; S. cerevisiae expressing SARS-CoV PLpro, growth rescue; calls by dose curve; note: 0% is about no effect; nearly all actives have a fitted effect of over 55% in size
Pf growth 96h = P. falciparum growth inhibition at 96 hours. Potency, µM (doses to about 28.7 µM), without a hit: at the top dose activity change, negative = inhibition, most hits filed as inhibitors. P. falciparum luciferase reporter growth, 96 h. hit rate 6.9% among 320,000. AID 504834; note: % is set by controls: 0 for no effect and ±100 for the full control effect
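P. falciparum expressing integrated firefly luciferase grown in erythrocytes (2% hematocrit, 0.05% parasitemia final) with compounds for 96 hours at 37 C, 5% CO2. Growth inhibition read as loss of luminescence after adding luciferase detection reagent.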
Pf growth 48h = inhibits P. falciparum growth in the first generation, 48 h | P. falciparum luciferase growth in erythrocytes, 48 h | Potency, µM (doses to about 28.7 µM), without a hit: at the top dose activity change, negative = inhibition, usual class: inhibitors | hit rate 5.9% among 310,000 | AID 504832; note: % is set by controls: 0 for no effect and ±100 for the full control effect
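A one-generation exposure of luciferase-tagged malaria parasites in RPMI 1640/Albumax erythrocyte culture, 37 C and 5% CO2. Inhibition is inferred from decreased luminescence after adding detection reagent.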
* hit, by the source's call; u = inconclusive; x = no result given; [ ] = dose if it differs, or a comment. A selection: hits, their analogues and other compounds. The true share with any hit is near 12%. Unless noted, calls come from the whole dose curve; as a rule, active = well fitted curve in the direction sought with a large enough effect; inconclusive = small, poorly fitted or top-dose-only effect, or another doubt; inactive = no such curve, though single readings can be large; an effect the other way counts as inactive or inconclusive. Potency is the fitted concentration of half-maximal effect.

SMILES | NS1 inh | AMA1 RON2 block | HCV inh | SARS PLP yeast | Pf growth 96h | Pf growth 48h
CC(Cl)C(=O)NNC(=O)CNS(=O)(=O)c1ccccc1 (centres undefined) | 4% | 10% | 6% | -1% | 226% | -33%
CCC(=O)N/C(N)=N/c1nc(C)c2cc(C)c(C)cc2n1 | -10% | 1% | u | 0% | 1.7µM* | 1.7µM*
CC(=O)N1CCN(Cc2nc3cc(NC(=O)NC4CCCCC4)ccc3n2C)CC1 | x | 14% | 5% | -2% | 16% | -26%
Cc1c(Cc2ccccc2)c(=O)oc2c(C)c(OC(C)C(=O)NCC3CCC(C(=O)O)CC3)ccc12 (centres undefined) | 5% | 0% | 23% | -11% | 13µM* | u
Nc1c(C(=O)Nc2ccc(Br)cc2)sc2nc(N3CCOCC3)c3c(c12)CCCC3 | x | -7% | x | x | x | x
CCOC(=O)c1c(NC(=O)Nc2ccc(C)cc2)sc2c1CCN(C)C2 | -8% | 5% | u | 0% | 3.7µM* | 12µM*
O=C(c1ccc2c(c1)OCO2)N1CCN(S(=O)(=O)c2ccc(Cl)cc2)CC1 | -13% | -4% | 14% | 0% | 6% | u
Cc1ccc(NC(=O)c2ncn(CC(=O)NCC(C)c3ccccc3)n2)cc1C (centres undefined) | x | -1% | 17% | -2% | x | x
CC1(C)CC(=O)C2=C(C1)OC1=C(C(=O)CC(C)(C)C1)C2c1ccc(O)cc1O | -84% | -5% | u | -23% | 10µM* | 12µM*
Cc1ccc(NC(=O)C2CCCN(c3ncnc4c3nc3n4CCCCC3)C2)cc1Cl (centres undefined) | -25% | 5% | u | -7% | -20% | u
CC(C(=O)O)N1CCCCC1 (centres undefined) | u | -3% | 13% | 1% | 0% | u
Oc1ccc2ccccc2c1N=Nc1ccc(F)cc1 | u | 1.4µM* | -14% | -1% | u | -3%
O=C(CCNC(=O)Cn1ccc2ccccc2c1=O)NCCc1ccc(Cl)cc1 | 2% | 7% | 7% | 0% | u | 22%
COC(=O)CN1C(=S)N(Cc2ccccc2)C(=O)C1CC(=O)Nc1ccc(OC)cc1 (centres undefined) | 7% | 14% | -3% | 3% | 20% | 4.1µM*
Cc1cccc2sc(NS(C)(=O)=O)nc12 | 8% | 6% | 15% | 0% | 12% | 38%
COC(=O)C1=C(C)NC(C)=C(C(=O)OC)C1c1ccccn1 | 1% | 8% | -1% | 4% | x | -7%
O=C(N/N=C/c1ccc(Br)s1)c1ccco1 | -6% | 13% | 5% | -1% | -3% | -26%
COc1ccc(/C=N/NC(=O)CSCC(=O)Nc2ccccc2)cc1 | -3% | 1% | 0% | 0% | 29% | 50%
COc1ccc(S(=O)(=O)Nc2ccccc2C(=O)NCc2ccco2)cc1 | 3% | 0% | 5% | -2% | -12% | x
COc1cc(/C=C2\C(=N)N3N=C(S(C)(=O)=O)SC3=NC2=O)ccc1OCCOc1ccccc1C | 0% | 3% | 19% | -1% | u | 10µM*
CCN(c1ccccc1)S(=O)(=O)c1ccc(Cl)c(NC(=O)CNCc2ccccc2OC)c1 | x | 14% | 11µM* | 0% | x | x
CC/C(=N/Nc1ccccc1Cl)c1cnnc(-c2ccccc2)n1 | 3% | -18% | u | -4% | 1µM* | 2.3µM*
O=C(Nc1sc2c(c1C(=O)O)CCC2)c1ccco1 | -133% | 10% | 1% | -13% | 18% | x
CCOC(=O)c1ccc(N=c2sc(C(=O)OC)cc(=O)n2Cc2ccco2)cc1 | -4% | -13% | 22µM* | -4% | u | u
CCCCn1c(=O)[nH]c(=O)c2c1nc(-c1ccc(OC)c(Br)c1)n2CC(C)C | 9% | -17% | 10µM* | -14% | 2.1µM* | u
O=C(NCCCN1CCOCC1)/C(=C/c1cccnc1)NC(=O)c1ccccc1 | x | -12% | 2% | -3% | u | 54%
Cc1ccc2cc(/C=C(\C#N)C(N)=O)c(N3CCCCC3)nc2c1 | -2% | 1% | 14µM* | 4% | -11% | -4%
